Compound activity deposited in PubChem by The Scripps Research Institute Molecular Screening Center.
ADAM17 inh = inhibits human ADAM17; P78536; recombinant ADAM17, EDANS/DABCYL FRET peptide cleavage; inhibition, % at 6.95 µM; hit rate 0.83% among 370,000;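 active = inhibition above the mean of compounds lying between control limits plus 3 SD, set per campaign, cut at about 8.5% in these data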;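 note: 0% = DMSO-only wells as the low control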
ADAM10 inh = ADAM10 inhibition, QFRET primary screen; O14672; recombinant ADAM10, EDANS/DABCYL FRET peptide cleavage, 3 h; inhibition, % at 7 µM; hit rate 0.62% among 370,000; AID 720582;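 active = inhibition above a per-campaign cutoff equal to the mean of compounds falling between control-based bounds plus 3 SD, cut at about 20% in these data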;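 note: 0% = DMSO wells while the 100% control is not disclosed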
PLC-beta3 inh = blocks human PLC-beta3 enzyme activity. Q01970. hit rate 0.18% among 370,000. AID 720704. Purified PLC-beta3, fluorogenic substrate, fluorescence. inhibition, % at 12.2 µM;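 note: 0% = median of compound wells on plate and 100% = full blocker control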
proKLK7 act = activates the human kallikrein-7 zymogen; P49862; purified proKLK7, EDANS-DABCYL substrate fluorescence; 100% is mature enzyme control, 0% vehicle; activation, % at 7 µM; hit rate 0.9% among 370,000;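 active = activation above the mean of all tested compounds plus 3 SD, computed per campaign excluding outliers beyond control limits, cut at about 13% in these data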
PLC-gamma1 inh = PLC-gamma1 (human) inhibition, primary screen; P19174; purified PLC-gamma1, fluorogenic substrate, fluorescence; inhibition, % at 12.2 µM; hit rate 0.84% among 370,000; AID 720700; in the data active = inhibition above about 9.5%
PLCg1 ctr = counter-screen for PLC-beta3 inhibitors: inhibitors of human PLC-gamma1; hit rate 3.1% among 3,300; shares compounds with PLC-gamma1 inh; purified PLC-gamma1, fluorogenic substrate, fluorescence; inhibition, % at 12.3 µM; in the data active = inhibition above about 9.5%
PLCb3 confirm = confirmation of human PLC-beta3 inhibitors; inhibition, % at 12.3 µM; purified PLC-beta3, fluorogenic substrate fluorescence; shares compounds with PLC-gamma1 inh; hit rate 1% among 3,300
* hit, by the source's call; i = inactive; . = no result given; ! = not confirmed by another sample. Most compounds without a hit are left out; they make up all but 2.9% or so of the library. Cut-off read from the data, not from the text of the source, unless noted: active = inhibition above about 11%; inactive = the rest.

SMILES | ADAM17 inh | ADAM10 inh | PLC-beta3 inh | proKLK7 act | PLC-gamma1 inh | PLCg1 ctr | PLCb3 confirm
CC(c1nnc(SCn2nnc3ccccc3c2=O)n1-c1ccc(Cl)cc1)N(C)C (stereo not drawn) | 3 | 13 | 12* | 0 | 3 | -3 | 2
CCCS(=O)(=O)NC(=O)C1(C)CCN(C(=O)c2ccc(C(=O)OC)cc2)C1 (stereo not drawn) | -6 | -9 | 5 | -1 | -3 | . | .
CCOC(=O)C(NC(=O)c1ccccc1F)(Nc1cc(C)on1)C(F)(F)F (stereo not drawn) | 5 | 4 | 12* | 0 | 5 | -2 | -2
C[C@@]12C(=O)N(c3cccc(Cl)c3)C(=O)N1[C@@H]1c3ccccc3OC[C@@H]1[C@H]2c1ccccc1 | -3 | 1 | 1 | 0 | 0 | . | .
Cc1cc(Cn2nc(-c3ccccc3)cc2C(=O)NCc2cccc(C(F)(F)F)c2)on1 | 4 | 0 | -1 | 0 | 3 | . | .
O=[N+]([O-])c1ccc(N/N=C\c2ccccc2OCc2ccccc2)cc1 | -1 | -12 | -21 | 0 | -13 | . | .
COc1ccccc1C(=O)N1CCC2CCN(C(=O)c3ccccc3)C2C1 (stereo not drawn) | -7 | -12 | -1 | 0 | 2 | . | .
Cc1nnc(N/N=C/c2cccc(OCc3ccc(Cl)c(Cl)c3)c2)n1N | 4 | 8 | 11* | 0 | 13* | -21 | -13
CC1(C)OC(=O)C2=C(C[C@@H](CCOCc3ccccc3)O[C@H]2c2ccc(F)cc2)O1 | -4 | -5 | -1 | 0 | 8 | . | .
Cc1oc(C)c(C(N)=O)c1C(N)=O | 3 | 7 | 11* | 0 | 7 | -6 | -3
CC1CCCN(c2nc3c(c(=O)n(C)c(=O)n3C)n2CCSc2nc3ccccc3o2)C1 (stereo not drawn) | 2 | 1 | 0 | -1 | 10* | -4 | -1
CCOc1ccc(C(=O)N[C@H](C(=O)N2CCN(c3ncccn3)CC2)C(C)C)cc1 | -3 | -7 | 2 | -1 | -2 | . | .
CC(=O)Nc1nnc(CCS(=O)(=O)c2ccc(C)c(C)c2)s1 | -1 | -3 | 10 | 0 | 14* | -3 | -1
Cc1cc(C)c(OCC(=O)Nc2ccc(N3CCOCC3)cc2)c(Br)c1 | 0 | 6 | -5 | 0 | 4 | . | .
Cc1cc(C)cc(N(CC(=O)NC2CCCC2)S(=O)(=O)c2c(C)[nH]c(=O)[nH]c2=O)c1 | 1 | 15 | 6 | 0 | 11* | 1 | -7
O=C(Nc1ccc(Cl)cc1)N[C@@H]1c2c(ccc3ccccc23)OC[C@@H]1CO | 0 | 6 | 1 | -1 | 0 | . | .
Cc1cc(-c2nc(C)c(C(=O)NNS(=O)(=O)c3ccc(Cl)cc3Cl)s2)no1 | -4 | -6 | -9 | 0 | -1 | . | .
COc1ccc([C@H]2/C=C\CN(C(=O)c3ccc(C)cc3)[C@@H](C)C(=O)N2Cc2ccc(F)cc2)cc1 | 2 | 15 | 2 | 0 | 2 | . | .
COc1ccc(-c2nc(N)nc(C(F)(F)F)c2-c2csc(C)n2)c(O)c1 | -3 | 4 | -6 | 0 | 11* | -5 | -6
Cc1ccc(C(=O)OCc2c(C)noc2C)cc1NC(=O)c1ccco1 | 7 | 6 | 9 | 0 | 11* | 5 | -5
Cc1ccc(-c2cc(C(=O)N3CCN(c4ccc(F)cc4)CC3)c3ccccc3n2)o1 | -100 | -285 | i | -22 | i | . | .
Cc1cc(NC(=O)C2C3C(=O)N(Cc4ccc(Cl)cc4)C(C(=O)NC4CCCCC4)C34C=CC2(C)O4)no1 (stereo not drawn) | -3 | -3 | 6 | 1 | 1 | . | .
CN(C(=O)c1ccccc1)C1c2c(ccc3ccccc23)OCC1CO (stereo not drawn) | 0 | 3 | 4 | 0 | 10* | 8 | 11*
CC(=O)Nc1ccc(-c2ccnc3c2CC(C)(C(=O)NCc2ccc(N4CCN(C)CC4)cc2)O3)cc1 (stereo not drawn) | 0 | -2 | 11* | 0 | 0 | -2 | 1
Cc1nn(CC(=O)N2CCCC2)c(=O)c2nn(-c3ccccc3)c(C)c12 | -1 | -3 | 12* | 0 | 3 | -4 | 1
SMILES | ADAM17 inh | ADAM10 inh | PLC-beta3 inh | proKLK7 act | PLC-gamma1 inh | PLCg1 ctr | PLCb3 confirm
Cc1ccc(C(NC(=O)c2cccc(S(=O)(=O)N3CCN(C)CC3)c2)c2ccccc2)cc1 (stereo not drawn) | 5 | -4 | 6 | 0 | 10* | 1 | 4
Cc1ccc(S(=O)(=O)NC2=C(N3CCN(c4ccccc4F)CC3)C(=O)c3ccccc3C2=O)cc1 | -7 | -4 | 1 | 0 | 15*! | 9.8* | 8
COC(=O)[C@]12C[C@H](CC(=O)NCc3cccc(C(F)(F)F)c3)C(=O)N(CCc3ccc(OC)c(OC)c3)C1=C[C@H](C(C)(C)C)O[C@@H]2C | 7 | 12 | 0 | 0 | 0 | . | .
COC(=O)[C@]12C[C@H](CC(=O)NCc3ccccc3)C(=O)N(CCc3ccc(OC)c(OC)c3)C1=C[C@H](C(C)C)O[C@@H]2C1CC1 | -6 | -3 | 1 | 0 | 1 | . | .
Cc1nnc(N/N=C/c2cccc(C(F)(F)F)c2)n1N | -2 | 1 | 11 | -1 | 13* | -3 | 0
O=C(NC1CCCCC1)c1cc(S(=O)(=O)N2CCN(c3ccccc3)CC2)ccc1Cl | -1 | 6 | 3 | 1 | -5 | . | .
CSc1nnc(N2C(=O)C(O)=C(C(=O)c3ccc(C)o3)C2c2ccc(C)cc2)s1 (stereo not drawn) | -5 | -19 | -114 | 0 | -67 | . | .
COc1ccc(CNc2ncnc(N)n2)cc1 | -3 | 3 | 1 | 0 | -3 | . | .
O=C1CC(Nc2ccc(N3CCOCC3)cc2)C(=O)N1Cc1ccccc1 (stereo not drawn) | 0 | 6 | -25 | 4 | -12 | . | .
FC(F)(F)c1cc(CO[C@@H]2CCCN[C@@H]2c2ccccc2)cc(C(F)(F)F)c1 | 7 | 11 | 9 | 0 | 10* | -10 | -2
O=S(=O)(c1ccc(F)c(F)c1)N1CCCCCCC1 | -3 | -8 | -3 | 0 | 5 | . | .
CC(C)(C)OC(=O)NCc1cc(F)ccc1/C=C/S(=O)(=O)NC1CCCC1 | 4 | 5 | 4 | 0 | 9.8* | -2 | 2
CN(C)c1nc(Oc2ccc(=O)n(-c3ccccc3)n2)nc(N2CCOCC2)n1 | -4 | 2 | -2 | 0 | 13* | -6 | 0
COC(=O)[C@]12C[C@H](CC(=O)NCc3cccc(C(F)(F)F)c3)C(=O)N(Cc3ccccc3)C1=C[C@H](C(C)C)O[C@@H]2C1CC1 | 6 | 10 | 2 | 1 | -2 | . | .
O=C(c1cc2ccccc2oc1=O)N1CCCC1 | -2 | -10 | 3 | 1 | 15* | -6 | -11
O=S1(=O)N=C2CCCCCN2C(c2ccc(Cl)cc2)N1 (stereo not drawn) | 3 | 2 | -2 | 0 | 10* | 4 | 3
Nc1ccc([N+](=O)[O-])cc1C(=O)NNC(=O)c1ccco1 | 6 | 17 | 3 | 0 | 9.7* | 7 | 7
O=C(CSc1nccn1Cc1ccco1)Nc1cccc(F)c1 | -2 | -15 | -4 | -1 | 10.0* | -4 | -1
O=[N+]([O-])c1ccc(CS(=O)(=O)c2ncn[nH]2)cc1 | -2 | -5 | 0 | 0 | 3 | . | .
O=C1[C@H]2[C@@H](c3ccccc3)N[C@]3(CCCN(Cc4ccc(F)cc4)C3=O)[C@H]2C(=O)N1Cc1ccccc1 | -1 | 2 | -1 | 1 | 4 | . | .
COCc1cc(N2CCNC[C@@H]2C)ccc1N1C[C@@H](C)O[C@@H](C)C1 | -5 | -11 | 1 | 1 | -1 | . | .
